Data published in PubChem BioAssay (NCI).
Compounds without any hit were thinned out: in the full panel of roughly 79,000, 15% have a hit. Unmarked numbers belong to inactive results. Calls of active or inactive are those of the source. Cut-off read from the data, not from the text of the source: active = growth inhibition above about 70%; inactive = the rest.

Assay: NCI Yeast Anticancer Drug Screen. Data for the rad50 strain (AID 155);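 note: 0% = growth of vehicle-only cultures of the same strain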
Conditions: S. cerevisiae rad50 strain growth inhibition; at 50.0 µM (retest, dose inferred, filed as 5.0); stronger effect = higher value
Procedure, shortened: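 Relative growth inhibition (compound vs vehicle) was measured in yeast with a defined repair-gene alteration.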

| Structure (SMILES) | growth inhibition |
| --- | --- |
| COc1ccc(Cc2nc3ccccc3s2)cc1OC | 98% (active) |
| CN(NC(=O)c1cccs1)C1=NCCCN1 | 83% (active) |
| Cc1cccc2c1C(=O)N(CC[P+](c1ccccc1)(c1ccccc1)c1ccccc1)C2=O | 85% (active) |
| CCc1cc2c(cc1O)CC[C@@H]1[C@@H]2CC[C@]2(C)[C@@H](O)CC[C@@H]12 | 96% (active) |
| C[n+]1c2ccc(Cl)cc2nc2cc(-c3ccccc3)ccc21 | 98% (active) |
| CCCCCN=Cc1c(O)c(O)c(C(C)C)c2cc(C)c(-c3c(C)cc4c(C(C)C)c(O)c(O)c(C=NCCCCC)c4c3O)c(O)c12 | 43% |
| CCOC1(c2ccccc2)c2ccccc2S(=O)(=O)N1C (stereo not given) | 4% |
| CCN(CC)CCNc1ccc(C)c2sc3ccc(OC)cc3c(=O)c12 | 94% (active) |
| Cc1nc2c(cnn2-c2ccccc2)c(=O)o1 | -140% |
| O=S(=O)(c1ccc(NC(=S)NCc2ccncc2)cc1)N1CCCCC1 | -2% |
| Nc1nn2c(C(Br)Br)cc(C(Br)Br)nc2c1[N+](=O)[O-] | 100% (active) |
| O=C1C=CC(=O)N1c1ccccc1 (tested in a mixture with another compound) | 20% |
| O=C(O)CCSc1ncnc2nc[nH]c12 | 0% |
| COc1cccc(=O)cc1 | 86% (active) |
| CCN(CC)CCCC(=O)Nc1cc(OC)cc2cccnc12 | 0% |
| COc1ccc(C2SCC(=O)N2c2ccc(-c3ccc(-n4c(-c5ccccc5)nc5ccccc5c4=O)cc3)cc2)cc1 (stereo not given) | 33% |
| CC(=O)OC(C#N)CC(C)(C)/[N+]([O-])=[N+](\[O-])C(C)(C)CC(C#N)OC(C)=O (stereo not given) | 44% |
| ICCCCCCCCCC[n+]1ccc2ccccc2c1 | 98% (active) |
| CCCCCc1[nH]nc(C(=O)OC)c1N=NN1CCOCC1 | 98% (active) |
| Clc1ccc(C(c2ccc(Cl)cc2)c2cncnc2)cc1 | 96% (active) |

| Structure (SMILES) | growth inhibition |
| --- | --- |
| CC1=C(C(=O)Nc2cccc(Cl)c2)C(c2ccc([N+](=O)[O-])cc2)C(C(=O)Nc2cccc(Cl)c2)=C(C)N1 | 44% |
| NC1=NC(c2ccccc2)CC(c2cc(Cl)cc(Br)c2O)=N1 (stereo not given) | 25% |
| CC(NNC(=S)NCc1ccccc1)c1cc2ccccc2cn1 (stereo not given) | 88% (active) |
| C=CCOC(=O)CC(O)C(=O)OCC=C (stereo not given) | 7% |
| OC(C(=Nc1ccccc1)c1ccccc1)c1ccccc1 (stereo not given) | 96% (active) |
| C=CC1(NC(=O)c2ccccc2)CCC(C(C)(C)C)CC1 (stereo not given) | 96% (active) |
| O=C(Nc1ccccc1-c1nn(CN2CCNCC2)c(=S)n(CN2CCNCC2)c1=O)C(F)(F)F | 17% |
| CCN(CC)CCOc1c(I)cc(I)cc1I | 98% (active) |
| CCN(CC)CC(O)c1ccnc2c(O)cccc12 (stereo not given) | 40% |
| O=[N+]([O-])c1ccc(-c2nc(/C=N/N3CCCCC3)cs2)o1 | 57% |
| O=C(CCn1[nH]c(=O)c(Cl)c(Cl)c1=O)NNc1ccc([N+](=O)[O-])cc1[N+](=O)[O-] | 36% |
| COc1ccc(-c2c(CO)cc(OC)c(OC)c2OC)c(CO)c1 | 6% |
| C(=C\c1cnnc2ccccc12)/c1ccco1 | 32% |
| CCCCCCCCNc1ccc(Cl)cc1 | 96% (active) |
| Cc1ccc2ccc(C(Nc3ccccc3)c3ccncc3)c(O)c2n1 (stereo not given) | 92% (active) |
| c1ccc(C2=NOC3(c4ccccc4)SC4CCCCC4CN23)cc1 (stereo not given) | 97% (active) |
| COc1ccc(C(=O)Nc2ccccc2[N+](=O)[O-])cc1 | 7% |
| CC(=O)CC(C)=NCCN=C(C)CC(C)=O.[Pd] | 61% |
| Cc1cc2oc3c(ccc(=O)n3C)c(=O)c2c(C)c1Cl | 38% |
| CCCOc1ccc(/C=N/NC(N)=S)cc1 | 73% (active) |

Same assay, conditions: S. cerevisiae rad50 strain growth inhibition; at 50.0 µM; stronger effect = higher value

| Structure (SMILES) | growth inhibition |
| --- | --- |
| COc1ccc(Cc2nc3ccccc3s2)cc1OC | 90.3% (active) |
| CN(NC(=O)c1cccs1)C1=NCCCN1 | -18.2% |
| Cc1cccc2c1C(=O)N(CC[P+](c1ccccc1)(c1ccccc1)c1ccccc1)C2=O | 58.1% |
| CCc1cc2c(cc1O)CC[C@@H]1[C@@H]2CC[C@]2(C)[C@@H](O)CC[C@@H]12 | 88% (active) |
| C[n+]1c2ccc(Cl)cc2nc2cc(-c3ccccc3)ccc21 | 98.6% (active) |
| CCCCCN=Cc1c(O)c(O)c(C(C)C)c2cc(C)c(-c3c(C)cc4c(C(C)C)c(O)c(O)c(C=NCCCCC)c4c3O)c(O)c12 | 14.8% |
| CCOC1(c2ccccc2)c2ccccc2S(=O)(=O)N1C (stereo not given) | 11.1% |
| CCN(CC)CCNc1ccc(C)c2sc3ccc(OC)cc3c(=O)c12 | 90.7% (active) |
| Cc1nc2c(cnn2-c2ccccc2)c(=O)o1 | 28.3% |
| O=S(=O)(c1ccc(NC(=S)NCc2ccncc2)cc1)N1CCCCC1 | 15.5% |
| Nc1nn2c(C(Br)Br)cc(C(Br)Br)nc2c1[N+](=O)[O-] | 99.5% (active) |
| O=C1C=CC(=O)N1c1ccccc1 (tested in a mixture with another compound) | 91% (active) |
| O=C(O)CCSc1ncnc2nc[nH]c12 | -22.9% |
| COc1cccc(=O)cc1 | 83.3% (active) |
| CCN(CC)CCCC(=O)Nc1cc(OC)cc2cccnc12 | 3.65% |
| COc1ccc(C2SCC(=O)N2c2ccc(-c3ccc(-n4c(-c5ccccc5)nc5ccccc5c4=O)cc3)cc2)cc1 (stereo not given) | 21.6% |
| CC(=O)OC(C#N)CC(C)(C)/[N+]([O-])=[N+](\[O-])C(C)(C)CC(C#N)OC(C)=O (stereo not given) | 23.9% |
| ICCCCCCCCCC[n+]1ccc2ccccc2c1 | 88.9% (active) |
| CCCCCc1[nH]nc(C(=O)OC)c1N=NN1CCOCC1 | 99.2% (active) |
| Clc1ccc(C(c2ccc(Cl)cc2)c2cncnc2)cc1 | 89.8% (active) |

| Structure (SMILES) | growth inhibition |
| --- | --- |
| CC1=C(C(=O)Nc2cccc(Cl)c2)C(c2ccc([N+](=O)[O-])cc2)C(C(=O)Nc2cccc(Cl)c2)=C(C)N1 | 57.9% |
| NC1=NC(c2ccccc2)CC(c2cc(Cl)cc(Br)c2O)=N1 (stereo not given) | 35.1% |
| CC(NNC(=S)NCc1ccccc1)c1cc2ccccc2cn1 (stereo not given) | 82.2% (active) |
| C=CCOC(=O)CC(O)C(=O)OCC=C (stereo not given) | 0.95% |
| OC(C(=Nc1ccccc1)c1ccccc1)c1ccccc1 (stereo not given) | 98.7% (active) |
| C=CC1(NC(=O)c2ccccc2)CCC(C(C)(C)C)CC1 (stereo not given) | 48.9% |
| O=C(Nc1ccccc1-c1nn(CN2CCNCC2)c(=S)n(CN2CCNCC2)c1=O)C(F)(F)F | 7.5% |
| CCN(CC)CCOc1c(I)cc(I)cc1I | 84.3% (active) |
| CCN(CC)CC(O)c1ccnc2c(O)cccc12 (stereo not given) | 80.2% (active) |
| O=[N+]([O-])c1ccc(-c2nc(/C=N/N3CCCCC3)cs2)o1 | 69.7% |
| O=C(CCn1[nH]c(=O)c(Cl)c(Cl)c1=O)NNc1ccc([N+](=O)[O-])cc1[N+](=O)[O-] | 35.8% |
| COc1ccc(-c2c(CO)cc(OC)c(OC)c2OC)c(CO)c1 | 93.5% (active) |
| C(=C\c1cnnc2ccccc12)/c1ccco1 | 58.2% |
| CCCCCCCCNc1ccc(Cl)cc1 | 91.8% (active) |
| Cc1ccc2ccc(C(Nc3ccccc3)c3ccncc3)c(O)c2n1 (stereo not given) | 90.8% (active) |
| c1ccc(C2=NOC3(c4ccccc4)SC4CCCCC4CN23)cc1 (stereo not given) | 90.3% (active) |
| COc1ccc(C(=O)Nc2ccccc2[N+](=O)[O-])cc1 | -1.15% |
| CC(=O)CC(C)=NCCN=C(C)CC(C)=O.[Pd] | 76% (active) |
| Cc1cc2oc3c(ccc(=O)n3C)c(=O)c2c(C)c1Cl | 53.7% |
| CCCOc1ccc(/C=N/NC(N)=S)cc1 | 42.1% |
